Shiga inhibitor: Shiga toxin inhibition | Vero cells, Shiga toxin protein synthesis inhibition reporter | inhibition, % at 38.7 µM | 290,000 tested, 9.2% active; in the data active means inhibition mostly above about 28%, no sharp cut-off; inactive means mostly below about 43%
TbPYK inhibitor: blocks Trypanosoma brucei pyruvate kinase; Q57TT1; TbPYK enzyme, Kinase-Glo Plus ATP luminescence, 45 min; Potency, µM (titrated, usually from 76.8 µM), actives largely listed as inhibitors; 410,000 tested, 0.12% active; AID 624173; further: nearly all actives have a fitted effect of over 50% in size
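Screened from lowest to highest concentration, compounds were pinned into TbPYK/substrate mixtures, and ADP (130 uM final) was added. Plates sat at room temperature for 45 min prior to Kinase-Glo Plus detection by luminescence.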
FBPA Giardia inh: blocks Giardia fructose-bisphosphate aldolase activity. AID 2451. purified Giardia FBPA. A8B2U2. Potency, µM (series often up to 59.6 µM), usual class: inhibitors. 290,000 tested, 0.71% active; further: nearly all actives have a fitted effect of over 55% in size
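40 nM FBPA preincubated 10 min at RT with compound (up to 57.5 uM final), then substrate plus GAPDH/TPI/NAD/arsenate coupling and diaphorase/resazurin added. Fluorescence read after 20 min at RT, 525/598 nm.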
RE007 growth inh: less growth of the S. pombe RE007 Vpr strain | AID 651644 | 360,000 tested, 0.21% active | Potency, µM (series often up to 92.2 µM), hits mostly inhibitors | S. pombe RE007 Vpr strain, BacTiter-Glo ATP luminescence, 24 h; active means well fitted falling curve with a large enough effect; further: nearly all actives have a fitted effect of over 50% in size
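Fission yeast RE007 carrying one integrated HIV-1 vpr copy, seeded at OD 0.01 in PMG+AL medium with 23 nL pinned compound. Grown 24 h at 30 degrees; viability read by BacTiter-Glo luminescence after 5 min.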
LmPK inh: blocks Leishmania mexicana pyruvate kinase activity | AID 1721 | 290,000 tested, 0.37% active | purified LmPK, Kinase-Glo ATP luminescence, 1 h | Potency, µM (top dose mostly 57.5 µM), most hits filed as inhibitors
Target sequence (Q27686 whole entry, looked up): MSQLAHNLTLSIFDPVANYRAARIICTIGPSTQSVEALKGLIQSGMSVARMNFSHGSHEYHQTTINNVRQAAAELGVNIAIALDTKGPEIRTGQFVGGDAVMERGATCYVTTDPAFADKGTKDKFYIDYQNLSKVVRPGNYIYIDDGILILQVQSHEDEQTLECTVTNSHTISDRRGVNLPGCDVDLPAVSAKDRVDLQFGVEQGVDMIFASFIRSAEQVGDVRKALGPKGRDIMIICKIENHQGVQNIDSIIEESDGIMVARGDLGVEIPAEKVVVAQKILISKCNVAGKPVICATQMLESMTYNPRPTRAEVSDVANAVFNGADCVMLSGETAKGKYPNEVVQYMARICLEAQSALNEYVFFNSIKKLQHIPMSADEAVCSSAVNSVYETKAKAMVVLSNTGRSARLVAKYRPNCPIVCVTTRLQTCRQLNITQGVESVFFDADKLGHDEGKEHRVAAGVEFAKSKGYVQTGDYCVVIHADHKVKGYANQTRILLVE
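In 50 mM imidazole pH 7.2 with 7 mM MgCl2, LmPK (0.1 nM) turned over PEP (0.5 mM) and ADP (0.1 mM) for 1 h at room temperature. Luciferase read-out of ATP.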
CHX counter: counter-screen for Shiga toxin inhibitors: cycloheximide protein synthesis inhibition; cell reporter, cycloheximide protein synthesis inhibition counterscreen; max response, %; 300,000 tested, 12% active; AID 2314; in the data active means max response mostly above about 13%, no sharp cut-off; inactive means mostly below about 14%; further: read at 38.3 µM for the half of the compounds with a filed dose
Hits are given with their value; [ ] = dose if it differs, or a comment. The entries come from a sample that favours hits as a whole. Unless noted, the call rests on the fitted dose curve; in most records, active means well fitted curve in the direction sought with a large enough effect; inconclusive means small, poorly fitted or top-dose-only effect, or another doubt; inactive means no such curve, though single readings can be large; an effect the other way counts as inactive or inconclusive.

Screening NC(=O)c1ccsc1NC(=O)Cc1ccc([N+](=O)[O-])cc1 returned Shiga inhibitor inactive, TbPYK inhibitor inactive, FBPA Giardia inh inactive, RE007 growth inh inactive, LmPK inh inactive and CHX counter 31.
`CCCOc1ccc(N2C(=O)CC(SC(=N)N3N=C(c4ccccc4)CC3c3ccccc3)C2=O)cc1` (stereo not given) gave Shiga inhibitor inactive, TbPYK inhibitor inactive, FBPA Giardia inh inactive, RE007 growth inh inactive, LmPK inh inactive and CHX counter inactive.
`CC(=O)c1ccc(-c2cc(C3C4C=CCC(C)C4C(=O)N3Cc3ccccc3)ccc2F)cc1` (stereo not given) gave Shiga inhibitor inactive, FBPA Giardia inh inactive and CHX counter inactive.
For COc1cnn(-c2ccccc2)c(=O)c1OC the results were Shiga inhibitor inactive, TbPYK inhibitor inactive, FBPA Giardia inh inactive, RE007 growth inh inactive, LmPK inh inactive and CHX counter inactive.
C/C(=N\NC(=O)c1ccccc1[N+](=O)[O-])c1c(O)cc(C)oc1=O was read as Shiga inhibitor inactive, TbPYK inhibitor inactive, FBPA Giardia inh inactive, RE007 growth inh inactive, LmPK inh inactive and CHX counter inactive.
`CCOC(=O)c1nc2ccccc2c(=O)[nH]1` gave Shiga inhibitor 54.3, TbPYK inhibitor inactive, FBPA Giardia inh inactive, RE007 growth inh inactive, LmPK inh inactive and CHX counter 36.6.
CC(O)C#C[Si](C)(C)c1ccccc1 (stereo not given) was read as FBPA Giardia inh inactive.
C=CCn1c(C)cc(C(=O)COC(=O)CNC(=O)c2ccccc2)c1C was read as Shiga inhibitor 11.5, TbPYK inhibitor inactive, FBPA Giardia inh inactive, RE007 growth inh inactive, LmPK inh inactive and CHX counter 114.3.
Screening COc1ccccc1C(=O)NNC(=O)c1ccccc1Br returned TbPYK inhibitor inactive, FBPA Giardia inh inconclusive, RE007 growth inh inactive, LmPK inh inactive and CHX counter 13.
`COC(=O)C(=Nc1ccccc1)/C(C(=O)C(=O)N(C)c1ccccc1)=C(\O)c1ccccc1` gave Shiga inhibitor 119.5, TbPYK inhibitor inactive, FBPA Giardia inh inactive, RE007 growth inh inactive, LmPK inh inactive and CHX counter 44.2.
For CCOc1ccccc1NC(=O)C(C)Sc1nc2c(c(=O)[nH]1)CCCC2 (stereo not given) the results were TbPYK inhibitor inactive.
Screening CC(NC(=O)c1ccccc1F)C(=O)O (stereo not given) returned Shiga inhibitor inactive, TbPYK inhibitor inactive, FBPA Giardia inh inactive, RE007 growth inh inactive, LmPK inh inactive and CHX counter inactive.
Screening O=C1CC(N2CCN(c3ccc(C(=O)c4ccc(F)cc4)cc3)CC2)C(=O)N1 (stereo not given) returned Shiga inhibitor inactive, TbPYK inhibitor inactive, FBPA Giardia inh inactive, RE007 growth inh inactive, LmPK inh inactive and CHX counter 18.
Screening CC(=O)Nc1ccc(SCC(CC(C)C)N2CCN(CCc3ccccc3)CCC2=O)cc1 (stereo not given) returned Shiga inhibitor inactive, FBPA Giardia inh inactive and CHX counter inactive.
CSc1ccc(CCNC(=O)C2=C(C)C(=O)OC23CCCCC3)cc1 was read as TbPYK inhibitor inactive.
For Clc1ccc2oc(-c3cccnc3)nc2c1 the results were Shiga inhibitor 85, TbPYK inhibitor inactive, FBPA Giardia inh inactive, RE007 growth inh inactive, LmPK inh inactive and CHX counter 47.
Screening COc1ccc(Nc2nnc(SCC(=O)NC(=O)Nc3ccc4c(c3)OCCO4)s2)cc1 returned Shiga inhibitor inactive, TbPYK inhibitor inactive, FBPA Giardia inh inactive, RE007 growth inh inactive, LmPK inh inactive and CHX counter 15.
Screening Cc1cccc(-n2ccnc2SCC(=O)Nc2nccs2)c1 returned Shiga inhibitor inactive, TbPYK inhibitor inactive, FBPA Giardia inh inactive, RE007 growth inh inactive, LmPK inh inactive and CHX counter 29.0.
CC(C)c1nnc(NC(=O)c2cc3ccccc3o2)s1 was read as Shiga inhibitor 111, TbPYK inhibitor inactive, FBPA Giardia inh inconclusive, RE007 growth inh inactive, LmPK inh inactive and CHX counter 33.
`C[C@H](NC(=O)[C@@H](N)Cc1ccc(O)cc1)C(=O)NCC(=O)N[C@H]1CSSC[C@@H](C(=O)O)NC(=O)[C@H](CO)NC(=O)[C@H]([C@@H](C)O)NC(=O)[C@H](Cc2ccccc2)NC(=O)[C@H]([C@@H](C)O)NC(=O)[C@H](CCCCN)NC(=O)[C@H](Cc2c[nH]c3ccccc23)NC(=O)[C@H](Cc2ccccc2)NC(=O)[C@H](Cc2ccccc2)NC(=O)[C@H](CC(N)=O)NC(=O)[C@H](CCCCN)NC1=O` gave Shiga inhibitor inactive, FBPA Giardia inh inactive and CHX counter inactive.
CCN(CC)CCOc1ccc2nc(N(C)C)sc2c1 was read as Shiga inhibitor inactive, TbPYK inhibitor inactive, FBPA Giardia inh inactive, RE007 growth inh inactive, LmPK inh inactive and CHX counter 27.
Screening COc1ccc(NC(=O)CCC2CCCC2)cc1OC returned Shiga inhibitor 67, TbPYK inhibitor inactive, FBPA Giardia inh inactive, RE007 growth inh inactive, LmPK inh inactive and CHX counter 19.
For CCc1ccc(-c2cn3nc(CC)sc3n2)cc1 the results were TbPYK inhibitor inactive.
Screening COc1ccccc1NC(=O)c1ccc2nsnc2c1 returned Shiga inhibitor 106.7, TbPYK inhibitor inactive, FBPA Giardia inh inactive, RE007 growth inh inactive, LmPK inh inactive and CHX counter 25.7.
For CCOc1ccc(CC(=O)NCCS(=O)(=O)N2CCN(c3ccc(OC)cc3)CC2)cc1 the results were TbPYK inhibitor inactive.
`COc1ccccc1N1CCN(/N=C/c2ccc(O)c(O)c2)CC1` gave Shiga inhibitor 55.2, TbPYK inhibitor inconclusive, FBPA Giardia inh inconclusive, RE007 growth inh inactive, LmPK inh inactive and CHX counter 38.0.
`O=C1OCC2OC(O)C(O)C(O)C2OC(=O)c2cc(O)c(O)c(O)c2-c2c(O)c(O)c3oc(=O)c4c(c(O)c(O)c5oc(=O)c2c3c54)-c2c1cc(O)c(O)c2O` (stereo not given) gave Shiga inhibitor inactive, FBPA Giardia inh 3.97µM, LmPK inh inactive and CHX counter inactive.
Screening O=C(Cc1ccc(-c2ccccc2)cc1)NCCS(=O)(=O)N1CCN(c2ccc(F)cc2)CC1 returned TbPYK inhibitor inactive.
`Oc1ccccc1C1NN=C(c2ccccc2)S1` (stereo not given) gave Shiga inhibitor 56, TbPYK inhibitor inactive, FBPA Giardia inh inconclusive, RE007 growth inh inactive, LmPK inh inactive and CHX counter 33.
For O=C(NCc1ccccc1)NC1COc2ccccc2C1 (stereo not given) the results were TbPYK inhibitor inactive.
O=C(NCCc1csc(-c2cccc(F)c2)n1)c1ccccc1C(F)(F)F was read as TbPYK inhibitor inactive.
`O=C(CSc1ncn(-c2ccccc2)n1)Nc1nc2c(s1)CCCC2` gave Shiga inhibitor inactive, TbPYK inhibitor inactive, FBPA Giardia inh inactive, RE007 growth inh inconclusive, LmPK inh inactive and CHX counter inactive.
For Cc1ccc(CNC(=O)C2CC(c3ccc(C(F)(F)F)cc3)=NO2)o1 (stereo not given) the results were Shiga inhibitor inactive, TbPYK inhibitor inactive, FBPA Giardia inh inactive, RE007 growth inh inactive, LmPK inh inactive and CHX counter inactive.
